In test [1] the target is T1, Aspartate--tRNA(Asp/Asn) ligase (Mycobacterium tuberculosis (strain ATCC 25618 / H37Rv)) (UniProt P9WFW3). Note: in the data most compounds retested in dose-response had high values.
T1 sequence (whole entry): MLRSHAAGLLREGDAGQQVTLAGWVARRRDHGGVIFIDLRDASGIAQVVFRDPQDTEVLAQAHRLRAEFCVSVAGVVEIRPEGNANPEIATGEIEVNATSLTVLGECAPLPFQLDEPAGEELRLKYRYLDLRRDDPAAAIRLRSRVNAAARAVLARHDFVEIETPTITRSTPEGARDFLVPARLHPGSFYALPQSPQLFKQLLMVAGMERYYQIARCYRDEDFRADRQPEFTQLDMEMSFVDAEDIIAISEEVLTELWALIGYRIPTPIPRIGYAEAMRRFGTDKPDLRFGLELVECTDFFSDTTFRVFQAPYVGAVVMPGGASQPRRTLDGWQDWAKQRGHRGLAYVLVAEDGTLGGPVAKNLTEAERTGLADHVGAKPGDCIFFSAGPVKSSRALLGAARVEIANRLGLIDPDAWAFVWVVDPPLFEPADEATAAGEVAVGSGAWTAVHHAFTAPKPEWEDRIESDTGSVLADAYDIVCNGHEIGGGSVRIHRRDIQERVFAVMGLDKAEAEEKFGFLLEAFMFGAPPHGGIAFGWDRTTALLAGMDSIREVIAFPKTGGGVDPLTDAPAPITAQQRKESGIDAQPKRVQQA
Put plainly: Assay for Asp RNA synthetase-1 from Mycobacterium tuberculosis. The format is functional. The arrangement: scale not given: direction of the effect not stated beside the values. The settings on record: 30 µM.

Test [2] has as its target Shiga toxin 2 (Escherichia coli O157:H7) (UniProt P09385+P09386). Put plainly: E. coli 0.157:H7 Shiga Toxin SOP - stx2 screening assay. The format is functional. The arrangement: scale not given: direction of the effect not stated beside the values. The conditions noted are these: 30 µM.

Each structure is given as a SMILES string.

`N#Cc1ccc(CN2CCN(C(=O)C3CCC3)[C@@H]3CS(=O)(=O)C[C@@H]32)cc1`: the Percent Effect in test [1] was -2.41%; in test [2], -34.5%.
The like results for `O=C(CCC1CCCC1)N1CCC(c2ncc3c(n2)CCNC3)CC1` were, in that order, -3.47% and -54.5%.
The like results for `Cc1ccc(OCC(=O)NCC(C)C)nc1` were, in that order, -3.37% and -28.9%.
Taken in the same sequence, the figures for `COc1ccc(C(=O)N2CCCCC2c2nc(C)cs2)nn1` (centres undefined) were -4.46% and -31.3%.
With `CCOc1cccc2c1OCC(C(=O)NS(=O)(=O)c1ccc(Cl)cc1)=C2`, the Percent Effect in test [1] came out at 0.459%; in test [2] it was 17%.
The like results for `c1ccc(CN2CC[C@@H]3O[C@H](COCc4ccncc4)CC[C@@H]32)nc1` were, in that order, -0.574% and -18%.
Taken in the same sequence, the figures for `Cc1nc(CC(=O)N2CCC[C@H]2c2nc(C(C)C)no2)cs1` were -2.23% and 4.58%.
Taken in the same sequence, the figures for `CNC(=O)[C@@H]1C[C@H]2CN(Cc3ccco3)C[C@H]2N1C` were 1.3% and -1.93%.
As to `CCc1nc(CC(=O)N2CCCC2Cn2cccn2)cs1` (centres undefined), the Percent Effect in test [1] was found to be 0.426%; in test [2], 10.2%.
Turning to `O=C(NCC(Cc1cccc(F)c1)N1CCCC1=O)c1ccccc1` (centres undefined), the Percent Effect was -2.27% in test [1] and -0.947% in test [2].
The like results for `Cc1c(C)n(Cc2ccncc2)c2nc3c(c(N)c12)CCCCC3` were, in that order, 4.67% and -41.4%.
With `CC(C(=O)NCc1ccnc(Oc2ccc(F)cc2)c1)n1cncn1` (centres undefined), the Percent Effect in test [1] was -5.88%; in test [2], 6.33%.
Take `CC(C)Cc1cc(NC(=O)c2ccc(=O)[nH]n2)n(C)n1`: the Percent Effect in test [1] was -2.97%; in test [2], -34.7%.
Taken in the same sequence, the figures for `O=C(C1CC=CC1)N1C[C@@H]2[C@@H](C1)OCC(=O)N2Cc1cccnc1` were 1.21% and -12.2%.
The like results for `Cn1nc(COc2cccnc2)c2c1CCN(c1cnccn1)C2` were, in that order, 10.9% and 7.98%.
The like results for `NS(=O)(=O)CCNC(=O)c1ccc(-c2ccc(F)cc2)cc1F` were, in that order, 16.3% and -53.6%.
Take `c1ccc2sc(CN3CCOC(Cn4cncn4)C3)nc2c1` (centres undefined): the values for the Percent Effect in test [1] and in test [2] were -5.32% and 14%, respectively.
Taken in the same sequence, the figures for `CN(C)S(=O)(=O)N1CCN(c2ccnc(N3CCCC3)n2)CC1` were -2.66% and -41.2%.
The like results for `CN(C)Cc1cnc2n1CCN(Cc1ccsc1)CC2` were, in that order, -5.79% and -3.72%.
The like results for `O=C1CCCCN1Cc1cccc(NC(=O)N2CCSCC2)c1` were, in that order, -4.71% and -1.06%.
For the compound `NS(=O)(=O)CCNC(=O)C1(c2ccc(Br)cc2)CC1`, the figures for the Percent Effect in test [1] and in test [2] were 1.66% and -28.2%, respectively.
On to `CCC1(CC)Cc2ccccc2-c2nc(CN(C)C)nc(O)c21`, for which the Percent Effect in test [1] was 8.36%; in test [2], -1.34%.
Taken in the same sequence, the figures for `O=C(Nc1cn[nH]c1)c1ccc(O)nc1` were -1.37% and 30.3%.
Taken in the same sequence, the figures for `COc1cc(CNc2cnn(C)c2)cc2c1OCCO2` were -1.79% and 7.95%.
With `CN1CCOC(CN(C(=O)CC2CCCC2)c2nccs2)C1` (centres undefined), the Percent Effect in test [1] was determined as 6.38%; in test [2], 27.4%.
The like results for `CCc1nc(NCCCOC)c2c(n1)c(C)nn2C` were, in that order, -8.39% and -21.6%.
As for `COc1cc(C(=O)N(Cc2ccco2)C2CC2)cc2c1OCCO2`, the results for the Percent Effect in test [1] and in test [2] were 1.56% and -6.37%, respectively.
The like results for `c1ccc(Cn2cc3c(n2)C(COCC2CC2)OCC3)nc1` (centres undefined) were, in that order, 4.12% and -12.1%.
The like results for `Cc1ccoc1-c1nnc(CN2CCCC(Cn3cncn3)C2)o1` (centres undefined) were, in that order, 1.01% and -16.9%.
Taken in the same sequence, the figures for `CCCNC(=O)CNC(=O)CCc1ccccc1Br` were -2.76% and -0.75%.
Take `Cc1cc(O)nc(C2CCCN(Cc3ccncc3)C2)n1` (centres undefined): the values for the Percent Effect in test [1] and in test [2] were 1.35% and 11.8%, respectively.
`Cc1cc(C)n(CC2CN(CCOc3cccc(F)c3)CCO2)n1` (centres undefined): the Percent Effect in test [1] was 3.93%; in test [2], 36.7%.
Taken in the same sequence, the figures for `CC(C)c1nc(CN(C)C2CCN(Cc3nc(C4CC4)no3)C2)no1` (centres undefined) were 5.06% and -26.4%.
Take `O=C(NCc1ccc(OCC2CC2)nc1)c1c(F)cccc1F`: the values for the Percent Effect in test [1] and in test [2] were -0.03% and 0.72%, respectively.
The like results for `Cc1cc(NC(=O)NCC(C)N2CCc3ccccc32)no1` (centres undefined) were, in that order, 2.59% and -1.83%.
The like results for `Cc1ccc(CNC(=O)Cn2ncc3c2c(C)nn3C)cc1` were, in that order, -3.46% and -20.9%.
Taken in the same sequence, the figures for `Cc1[nH]ncc1C(=O)N1CCCC(n2cncn2)C1` (centres undefined) were 1.7% and 22.7%.
With `Cc1nccn1C1CCCN(C(=O)C2=NN(C)C(=O)CC2)C1` (centres undefined), the Percent Effect is -1.52% in test [1] and 19% in test [2].
Taken in the same sequence, the figures for `CN(C)CC1CN(C(=O)NCc2ccccc2)Cc2nccn2C1` (centres undefined) were -0.114% and -2.62%.
The like results for `CCc1nc(C2CCCN(C(=O)c3ccc(OC(C)C)nc3)C2)no1` (centres undefined) were, in that order, -1.24% and 17.3%.
Taken in the same sequence, the figures for `CNC(=O)c1cc2c(nc1NCC(C)C)CCN(S(=O)(=O)C1CC1)CC2` were -2.58% and 1.28%.
Consider `CCn1c(C)nnc1CN(C)C1CCN(CCCOC)C1` (centres undefined), for which the Percent Effect in test [1] is 1.79%; in test [2] it was 7.8%.
The like results for `CCN(CC)Cc1ccc(C(=O)N2CCN(CC(C)O)CC2)cc1` (centres undefined) were, in that order, 0.607% and 8.97%.
The like results for `CN(C)S(=O)(=O)N1CCCC(c2cccc(Cc3ccccc3)n2)C1` (centres undefined) were, in that order, 2.78% and 67.3%.
The like results for `c1cnc(NCc2noc3c2CN(C2CCOCC2)CC3)nc1` were, in that order, 2.79% and -7.78%.
As to `Cc1cc(C)n(CC2CCCN2CC(=O)NC2CCOCC2)n1` (centres undefined), the Percent Effect in test [1] was -3.04%; in test [2], -26.7%.
The like results for `Cc1scc(C(=O)N2CCC3(CCCN(C)C3=O)C2)c1-c1ccccc1` (centres undefined) were, in that order, 2.02% and 8.94%.

The record behind these values is ChEMBL document CHEMBL3988442, “University of Dundee, Small-Polar-MMV Screening Library” (2021).
